Consider 38 molecules from PubChem BioAssay (Tox21).

SMILES strings stand for the structures. Records with an inconclusive call do not appear. Unmarked numbers belong to inactive results. Calls come from the whole dose curve; as a rule, active = well fitted curve in the direction sought with a large enough effect in the repeat runs; inconclusive = weak or mixed curves; inactive = no such curve, though single readings can be large; an effect the other way counts as inactive or inconclusive.
% is set by controls: 0 for no effect and ±100 for the full control effect.

One experiment in a line: qHTS assay to identify small molecule agonists of the sonic hedgehog signaling (Shh) pathway - cell viability counter screen (AID 1259366). Note: nearly all actives have a fitted effect of over 50% in size. Conditions: NIH/3T3 Gli1-Luc viability, CellTiter-Fluor, 24 h; series mostly up to 92.4 µM; viability change, negative = cytotoxic: at the top concentration. An outline of the steps:
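Cytotoxicity counter screen run in the same wells as the Shh reporter assay. NIH/3T3 cells carrying a Gli1 response element–driven luciferase were treated with DMSO-dissolved compounds for 24hr, and live-cell protease activity was measured with CellTiter-Fluor.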
Background: Quantitative high-throughput screening tests each substance at several concentrations.
As for `CCCCCCCCCCCCCCCC(=O)OC`, the viability change, negative = cytotoxic is 4.58% [at 19 µM].

For `N[C@H]1C(O)O[C@H](CO)[C@@H](O)[C@@H]1O` (stereo partly specified), the “viability change, negative = cytotoxic” value is -3.19% [at 42.5 µM].

As to `C=C(C)C(=O)OCCOC1CC2CC1C1C=CCC21` (stereo unspecified), the “viability change, negative = cytotoxic” value was -2.95%.

Consider `C=COCCCCO`, for which the “viability change, negative = cytotoxic” value was 3.59%.

Take `COC(=O)c1ccc(C(=O)O)cc1`: the “viability change, negative = cytotoxic” value is 4.31%.

With `COC(=O)c1cc(Cl)c(NC(C)=O)cc1OC`, the “viability change, negative = cytotoxic” value is 0.492% [at 42.5 µM].

In the case of `COC(=O)/C=C(\C)CCC=C(C)C`, the “viability change, negative = cytotoxic” value was 0.0434%.

In the case of `CCO[Si](CC(C)C)(OCC)OCC`, the “viability change, negative = cytotoxic” value was -8.97%.

For the molecule `CC(C)C(C)C`, the “viability change, negative = cytotoxic” value was -8.54%.

For `CC1(C)S[C@@H]2[C@H](NC(=O)Cc3ccccc3)C(=O)N2[C@H]1C(=O)O` (tested in a mixture with another compound), the “viability change, negative = cytotoxic” value was 0.731% [at 42.5 µM].

`CCOC(=O)CN1CCCC1=O`: the “viability change, negative = cytotoxic” value is 1.02% [at 42.5 µM].

For `CC[N+](C)(CC)CC`, the “viability change, negative = cytotoxic” value is 4.37%.

With `BrCCOc1ccccc1`, the “viability change, negative = cytotoxic” value was 0.414%.

As for `CCCCC(CC)COC(=O)CC#N` (stereo unspecified), the “viability change, negative = cytotoxic” value was 2.64%.

Take `Cc1ccc2cccnc2c1`: the “viability change, negative = cytotoxic” value was -1.44%.

`CCCCCCCCCCCCCCCCN(C)C`: the viability change, negative = cytotoxic was 4.7% [at 8.39 µM].

For the molecule `O=S(=O)(O)c1cc(I)c(O)c2ncccc12`, the “viability change, negative = cytotoxic” value is 5.55% [at 42.5 µM].

With `CCC(C)c1nccnc1OC` (stereo unspecified), the “viability change, negative = cytotoxic” value is 17.1%.

Regarding `CCCCC(O)/C=C(C)/C=C/C=C/C(=O)N1CCCC1=O` (stereo unspecified), the “viability change, negative = cytotoxic” value is -5.47% [at 42.5 µM].

On to `Clc1cc(Cl)c(Cl)c(Cl)c1Cl`, for which the “viability change, negative = cytotoxic” value is -3.56%.

With `CC(C)OCCO`, the “viability change, negative = cytotoxic” value is -1.92%.

For the molecule `COc1ccc(Cl)cc1C`, the “viability change, negative = cytotoxic” value was 0.994%.

Take `O=Cc1ccccc1S(=O)(=O)O`: the “viability change, negative = cytotoxic” value was -1.1%.

For `O=c1[nH]c(=O)c2cn[nH]c2[nH]1`, the “viability change, negative = cytotoxic” value was -0.98%.

In the case of `CC(C)(C)c1ccc(C(=O)CCCCl)cc1`, the “viability change, negative = cytotoxic” value is 2.06% [at 42.5 µM].

Turning to `O=C(O)Cc1c(Cl)ccc(Cl)c1Cl`, the “viability change, negative = cytotoxic” value is 9.81%.

`CC(C)(C)NCC(O)COc1cccc2c1CCC(=O)N2` (stereo unspecified): the “viability change, negative = cytotoxic” value is -0.451% [at 42.5 µM].

On to `CCC(C)(C)C`, for which the “viability change, negative = cytotoxic” value was 0.146%.

For the molecule `C=CCON/C(CCC)=C1\C(=O)CC(C)(C)C(C(=O)OC)=C1O`, the “viability change, negative = cytotoxic” value is -4.82%.

`C/C=C/C(=O)CCCC`: the “viability change, negative = cytotoxic” value is 3.01%.

With `CN1CCN(C(=O)C2CCCCC2)CC1`, the “viability change, negative = cytotoxic” value is -1.81% [at 42.5 µM].

Consider `CCCOc1ccc(C(=O)OCCN(CC)CC)cc1N`, for which the “viability change, negative = cytotoxic” value is 9.23% [at 42.5 µM].

As for `Cc1nnc(C(=O)NC(C)(C)c2nc(C(=O)NCc3ccc(F)cc3)c(O)c(=O)n2C)o1`, the “viability change, negative = cytotoxic” value is -0.755% [at 42.5 µM].

With `COc1cc2nc(N3CCN(C(=O)C4CCCO4)CC3)nc(N)c2cc1OC` (stereo unspecified), the “viability change, negative = cytotoxic” value was -9.65% [at 42.5 µM].

For `CC(=O)SCC(CC(=O)c1ccc(C)cc1)C(=O)O` (stereo unspecified), the “viability change, negative = cytotoxic” value was -0.23% [at 42.5 µM].

`CCc1ncc(C)[nH]1`: the “viability change, negative = cytotoxic” value is 6.16%.

As for `CCN(CC)CC(=O)Oc1ccc(NC(C)=O)cc1`, the “viability change, negative = cytotoxic” value was 2.79% [at 42.5 µM].

With `CCN1CCN(C(=O)N[C@@H](C(=O)N[C@@H]2C(=O)N3[C@@H]2SC(C)(C)[C@H]3C(=O)O)c2ccccc2)C(=O)C1=O`, the “viability change, negative = cytotoxic” value was 3.26% [at 42.5 µM].

The next experiment can be described thus: qHTS assay to identify small molecule antagonists of the sonic hedgehog signaling (Shh) pathway - cell viability counter screen (AID 1259367). Note: nearly all actives have a fitted effect of over 55% in size. Conditions: NIH/3T3 Gli1-Luc viability, CellTiter-Fluor, 24 h; series mostly up to 92.4 µM; viability change, negative = cytotoxic: at the top concentration. In a few lines: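 Seed 3T3 Gli1-Luc cells at 2,000 per well; incubate 4 hr; add compound in DMSO, then conditioned medium; incubate at 37C with 5% CO2; add CellTiter-Fluor after 23 hr; read fluorescence 1 hr later.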
Take `CCCCCCCCCCCCCCCC(=O)OC`: the viability change, negative = cytotoxic was -2.31% [at 19 µM].

As to `N[C@H]1C(O)O[C@H](CO)[C@@H](O)[C@@H]1O` (stereo partly specified), the “viability change, negative = cytotoxic” value is 0.834% [at 42.5 µM].

Consider `C=C(C)C(=O)OCCOC1CC2CC1C1C=CCC21` (stereo unspecified), for which the “viability change, negative = cytotoxic” value is 0.455%.

Consider `C=COCCCCO`, for which the “viability change, negative = cytotoxic” value is -2.23%.

On to `COC(=O)c1ccc(C(=O)O)cc1`, for which the “viability change, negative = cytotoxic” value is 5.9%.

For `COC(=O)c1cc(Cl)c(NC(C)=O)cc1OC`, the “viability change, negative = cytotoxic” value is 1.77% [at 42.5 µM].

With `COC(=O)/C=C(\C)CCC=C(C)C`, the “viability change, negative = cytotoxic” value is 0.81%.

Regarding `CCO[Si](CC(C)C)(OCC)OCC`, the “viability change, negative = cytotoxic” value was -2.07%.

As for `CC(C)C(C)C`, the “viability change, negative = cytotoxic” value was 3.3%.

For the molecule `CC1(C)S[C@@H]2[C@H](NC(=O)Cc3ccccc3)C(=O)N2[C@H]1C(=O)O` (tested in a mixture with another compound), the “viability change, negative = cytotoxic” value was -0.0539% [at 42.5 µM].

Turning to `CCOC(=O)CN1CCCC1=O`, the “viability change, negative = cytotoxic” value is 1.82% [at 42.5 µM].

Take `CC[N+](C)(CC)CC`: the “viability change, negative = cytotoxic” value is 1.45%.

For the molecule `BrCCOc1ccccc1`, the “viability change, negative = cytotoxic” value was -4.04%.

`CCCCC(CC)COC(=O)CC#N` (stereo unspecified): the “viability change, negative = cytotoxic” value is -3.74%.

For the molecule `Cc1ccc2cccnc2c1`, the “viability change, negative = cytotoxic” value was 9.68%.

With `CCCCCCCCCCCCCCCCN(C)C`, the viability change, negative = cytotoxic was 2.16% [at 8.39 µM].

Regarding `O=S(=O)(O)c1cc(I)c(O)c2ncccc12`, the “viability change, negative = cytotoxic” value was 1.06% [at 42.5 µM].

Take `CCC(C)c1nccnc1OC` (stereo unspecified): the “viability change, negative = cytotoxic” value was 9.94%.

With `CCCCC(O)/C=C(C)/C=C/C=C/C(=O)N1CCCC1=O` (stereo unspecified), the “viability change, negative = cytotoxic” value is -1% [at 42.5 µM].

For the molecule `Clc1cc(Cl)c(Cl)c(Cl)c1Cl`, the “viability change, negative = cytotoxic” value was 2.31%.

Take `CC(C)OCCO`: the “viability change, negative = cytotoxic” value was -2.17%.

Turning to `COc1ccc(Cl)cc1C`, the “viability change, negative = cytotoxic” value was 0.29%.

`O=Cc1ccccc1S(=O)(=O)O`: the “viability change, negative = cytotoxic” value was 4.79%.

In the case of `O=c1[nH]c(=O)c2cn[nH]c2[nH]1`, the “viability change, negative = cytotoxic” value is 0.766%.

Regarding `CC(C)(C)c1ccc(C(=O)CCCCl)cc1`, the “viability change, negative = cytotoxic” value is 7.95% [at 42.5 µM].

Take `O=C(O)Cc1c(Cl)ccc(Cl)c1Cl`: the “viability change, negative = cytotoxic” value is 1.38%.

`CC(C)(C)NCC(O)COc1cccc2c1CCC(=O)N2` (stereo unspecified): the “viability change, negative = cytotoxic” value is 0.284% [at 42.5 µM].

Turning to `CCC(C)(C)C`, the “viability change, negative = cytotoxic” value is -0.556%.

As to `C=CCON/C(CCC)=C1\C(=O)CC(C)(C)C(C(=O)OC)=C1O`, the “viability change, negative = cytotoxic” value is -8.75%.

In the case of `C/C=C/C(=O)CCCC`, the “viability change, negative = cytotoxic” value was 0.881%.

For `CN1CCN(C(=O)C2CCCCC2)CC1`, the “viability change, negative = cytotoxic” value was -1.65% [at 42.5 µM].

With `CCCOc1ccc(C(=O)OCCN(CC)CC)cc1N`, the “viability change, negative = cytotoxic” value was 0.712% [at 42.5 µM].

With `Cc1nnc(C(=O)NC(C)(C)c2nc(C(=O)NCc3ccc(F)cc3)c(O)c(=O)n2C)o1`, the “viability change, negative = cytotoxic” value is 1.86% [at 42.5 µM].

For the molecule `COc1cc2nc(N3CCN(C(=O)C4CCCO4)CC3)nc(N)c2cc1OC` (stereo unspecified), the “viability change, negative = cytotoxic” value is -3.15% [at 42.5 µM].

`CC(=O)SCC(CC(=O)c1ccc(C)cc1)C(=O)O` (stereo unspecified): the “viability change, negative = cytotoxic” value was 1.42% [at 42.5 µM].

Consider `CCc1ncc(C)[nH]1`, for which the “viability change, negative = cytotoxic” value was 0.954%.

As for `CCN(CC)CC(=O)Oc1ccc(NC(C)=O)cc1`, the “viability change, negative = cytotoxic” value was 1.2% [at 42.5 µM].

Take `CCN1CCN(C(=O)N[C@@H](C(=O)N[C@@H]2C(=O)N3[C@@H]2SC(C)(C)[C@H]3C(=O)O)c2ccccc2)C(=O)C1=O`: the “viability change, negative = cytotoxic” value is 0% [at 42.5 µM].
